A selection: hits, their analogues and other compounds. The true share with any hit is near 1.3%.
a7 integrin act: activators of alpha7 integrin expression for muscular dystrophy; alpha7betagal myoblasts, beta-gal FDG fluorescence, 48 h; Potency, µM (doses to about 38.3 µM), inactives show at the top dose activation, most hits filed as activators; 350,000 tested, 0.064% active; AID 624291;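 note: potency is the fitted concentration of half-maximal effect; 100% = response of the positive control SU9516; nearly all actives have a fitted effect of over 60% in size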
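alpha7betagal+/- myoblasts (passage 13, 250/well) treated 48 h at 37C with compounds at 1:260 dilution of DMSO stock. Lysed, then beta-galactosidase activity read as FDG fluorescence (ex 480/em 540) after 30 min, with pre-read for autofluorescence.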
IL-2 act: IL-2 activation; IL-2 activation reporter assay, cell-based qHTS; stimulated with anti-CD3/CD4/CD28 beads; in transgenic mouse T cells; activation, % (series mostly up to about 46 µM); 360,000 tested, 0.065% active; AID 652025; in the data active = activation above about 50%; inconclusive = mostly about 30% to 49%; note: 0% is about no effect
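First, unstimulated transgenic mouse T cells were exposed to compound for 60 min. Next, anti-CD3/anti-CD4-coated beads with anti-CD28 were added. Finally, after 18 h at 37 degrees C, EGFP and DsRed were imaged.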
BRCA1 expr act: increases BRCA1 expression; MCF7-BRCA1-FFLuc reporter, luminescence, 48 h; response scale: scaled: vehicle 0%, 10 µM genistein 100%; Potency, µM (titrated, usually from 46.1 µM), for inactives: top-dose activation, usual class: activators; 380,000 tested, 1.1% active; note: potency is the fitted concentration of half-maximal effect; nearly all actives have a fitted effect of over 80% in size
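Activators of BRCA1 expression were detected as increased firefly luciferase luminescence in engineered MCF7 cells after 48 h compound incubation. Signals were scaled to genistein 10 microM as full activation.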
Anesthetic bind: candidate novel general anesthetic via apoferritin binding | P02791 | Potency, µM (top dose mostly 77.5 µM), for the others: at the highest dose activity change, negative = displacement, usual class: inhibitors | apoferritin/1-aminoanthracene competitive binding, fluorescence | AID 485281 | 350,000 tested, 0.074% active; note: potency is the fitted concentration of half-maximal effect; % is set by controls: 0 for no effect and ±100 for the full control effect; nearly all actives have a fitted effect of over 20% in size
Target sequence (P02791 2-175 limits assumed): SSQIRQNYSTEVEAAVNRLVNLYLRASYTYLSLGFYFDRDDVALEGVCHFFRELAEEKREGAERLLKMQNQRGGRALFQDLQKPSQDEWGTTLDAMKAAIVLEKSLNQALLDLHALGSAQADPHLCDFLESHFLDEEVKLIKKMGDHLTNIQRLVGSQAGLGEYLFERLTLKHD
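Steps: apoferritin (10 uM) was premixed with half-saturated 1-AMA in PBS, compounds were pin-transferred, plates stood 10 min at room temperature, fluorescence was read at 380/535 nm, and curves were fitted with a Hill equation.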
PKM2 activator: PKM2 (human) enzyme activation | P14618 | Potency, µM (series often up to 57.5 µM), without a hit: at the top dose activation, usual class: activators | AID 1631 | 260,000 tested, 0.34% active | purified PKM2, Kinase-Glo ATP luminescence, activation; response scale: 0% is enzyme alone, no compound; note: potency is the fitted concentration of half-maximal effect; % is set by controls: 0 for no effect and ±100 for the full control effect; nearly all actives have a fitted effect of over 55% in size
Target sequence (P14618 whole entry, looked up): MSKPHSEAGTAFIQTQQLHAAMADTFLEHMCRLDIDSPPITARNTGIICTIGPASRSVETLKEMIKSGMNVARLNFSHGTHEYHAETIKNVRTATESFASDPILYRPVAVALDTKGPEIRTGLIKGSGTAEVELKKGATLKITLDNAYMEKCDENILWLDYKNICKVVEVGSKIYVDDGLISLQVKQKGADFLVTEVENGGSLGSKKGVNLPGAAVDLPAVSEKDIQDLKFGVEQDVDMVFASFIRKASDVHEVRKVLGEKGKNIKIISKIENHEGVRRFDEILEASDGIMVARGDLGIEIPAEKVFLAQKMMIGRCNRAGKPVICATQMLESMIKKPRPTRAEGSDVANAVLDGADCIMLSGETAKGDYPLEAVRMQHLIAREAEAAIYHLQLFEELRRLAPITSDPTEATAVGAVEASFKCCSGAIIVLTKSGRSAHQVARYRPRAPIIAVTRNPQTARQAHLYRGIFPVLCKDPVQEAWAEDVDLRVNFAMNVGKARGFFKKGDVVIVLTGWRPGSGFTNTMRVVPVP
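hPK-M2, >95% pure; 0.1 mM ADP / 0.5 mM PEP final; imidazole pH7.2 buffer w/ 7 mM MgCl2, 50 mM KCl; 1 h RT; Kinase-Glo lum. Intermediate enzyme activity for dual inhibitor/activator qHTS.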
* hit, by the source's call; ? = inconclusive; nt = not tested or not shown; [ ] = dose if it differs, or a comment. Unless noted, calls come from the whole dose curve; as a rule, active = well fitted curve in the direction sought with a large enough effect; inconclusive = small, poorly fitted or top-dose-only effect, or another doubt; inactive = no such curve, though single readings can be large; an effect the other way counts as inactive or inconclusive.

SMILES | a7 integrin act | IL-2 act | BRCA1 expr act | Anesthetic bind | PKM2 activator
OC(C[n+]1cccc(Br)c1)c1ccccc1 (stereo not given) | nt | nt | -8% | nt | nt
O=S(=O)(Nc1cccc(F)c1)c1ccc2[nH]c3c(c2c1)CCCCC3 | nt | nt | nt | -6% | nt
COC(=O)C1=C[C@@H](C(=O)OC)[C@@H]2C3=C(C(=O)C2(C)C)[C@H](c2ccccc2)[C@@H]2C(=O)N(c4ccccc4)C(=O)[C@@H]2[C@@H]3C1 | nt | nt | nt | -19% | nt
CCOc1ccc(N2CC(c3nc4ccccc4n3CCCOc3ccccc3)CC2=O)cc1 (stereo not given) | nt | nt | nt | 85% | nt
CCOc1ccc(NC(=O)Cn2nnc3c(cnn3-c3ccc(F)cc3)c2=O)cc1 | -5% | 1 | 9% | -13% | 0%
C=CCNc1ncnc2c1cnn2-c1cccc(C)c1 | 2% | -4 | 2.2µM* | -1% | -4%
c1cc2c(cc1CNc1ccc(N3CCOCC3)cc1)OCO2 | nt | 0 | 4.5µM* | nt | nt
N#Cc1c(N2CCSCC2)nsc1-c1ccccc1Cl | -44% | -3 | 11µM* | -12% | nt
Cc1ccccc1NC(=O)c1nc(S(=O)(=O)Cc2ccccc2F)ncc1Cl | nt | nt | 0% | nt | nt
O=C(Nc1ccc(Cl)cc1N1CCOCC1)C1CCCCC1 | 7.1µM* | -2 | -5% | -6% | 2%
N#C/C(=C\c1ccc(OCc2ccc(F)cc2)cc1)C(=O)Nc1cccc(C(=O)O)c1 | 15% | 0 | 11µM* | -8% | 4%
NC(=O)COC(=O)c1ccc(S(=O)(=O)N2CCCCCC2)cc1 | -9% | 0 | -2% | -6% | -2%
Cc1cccc(C(=O)O/N=C/c2ccc(Br)cc2)c1 | 14% | 1 | -3% | ? | -9%
CCN(CC)c1ccc(Nc2nc(-c3cccnc3)cs2)cc1 | 0% | -1 | 4µM* | -6% | nt
COc1ccc(NC(=O)n2nc(OC(=O)c3cccs3)cc2N)cc1 | 10% | -2 | 13µM* | -23% | -6%
COc1cc(OC)cc(-c2nnc(Nc3nc4c(F)cccc4s3)o2)c1 | 10% | -2 | -4% | 1% | 7.1µM*
Cc1ccc(Sc2ccccc2CN(C)C)c(N)c1 | nt | nt | nt | -4% | nt
CN1CCCN(Cc2nc(-c3ccc(Cl)cc3)no2)CC1 | -48% | -1 | 13µM* | -11% | -4%
Cc1ccc(Cl)cc1N1CCN(C(=O)CCSCc2ccccc2F)CC1 | nt | nt | nt | 48% | nt
COc1ccc2nc(C)cc(Nc3ccc(C)cc3)c2c1 | -7% | -2 | 29% | -13% | ?
Cc1ccc(NC(=S)c2ccncc2)cc1 | 29% | 2 | 5% | -11% | nt
COc1ccc(F)cc1S(=O)(=O)Nc1ccc2c(c1)CCCN2C(=O)c1cccs1 | nt | nt | nt | -8% | nt
CCc1ccc2oc(-c3ccc(C)c(NC(=O)COc4ccccc4Cl)c3)nc2c1 | nt | nt | -3% | nt | nt
O=C(c1cc(-c2ccccn2)nc2ccc(Br)cc12)N1CCN(S(=O)(=O)c2ccccc2)CC1 | 15% | 0 | -25% | -8% | 25µM*
CCc1nnc2c(Nc3cccc(F)c3)nc3ccc(C(=O)c4ccccc4)cc3n12 | nt | nt | nt | -3% | nt
SMILES | a7 integrin act | IL-2 act | BRCA1 expr act | Anesthetic bind | PKM2 activator
Cn1cc(Cl)c(/C(N)=N/OC(=O)c2ccccc2C(F)(F)F)n1 | 23% | -1 | 11µM* | -21% | -8%
COc1ccc(-c2nnc3n2N=C(c2ccc(OC)c(OC)c2)CS3)cc1 | nt | nt | nt | -4% | nt
CC(C)CC(=O)Nc1ccc(C(=O)OCc2cc(=O)n3nc(C(C)C)sc3n2)cc1 | nt | nt | nt | 34% | nt
CCOC(=O)c1cc(-c2ccc(OC)cc2)n[nH]1 | -15% | 0 | 11µM* | 2% | -22%
Cc1ccc(CNc2ncnc3c2cnn3-c2ccc(Cl)cc2)cc1 | nt | nt | nt | 4% | nt
O=C(O)c1cc(C(=O)O)c(C(=O)N(Cc2cccc(Oc3ccccc3)c2)[C@H]2CCCc3ccccc32)cc1C(=O)O | nt | nt | nt | -2% | nt
CN(C)C1(CN=Cc2cc(Cl)cc([N+](=O)[O-])c2O)CCCCC1 | 8.9µM* | -1 | -37% | 7% | 0%
Cc1ccc(S(=O)(=O)CNC(=S)c2cccc(C)c2)cc1 | -22% | -1 | 3% | 28µM* | -5%
Cc1csc(SCC(=O)N2CCN(S(=O)(=O)c3ccccc3)CC2)n1 | 4% | 0 | 30% | -14% | 32µM*
C=CC(C1=CC(=O)C(OC)=CC1=O)c1ccccc1 (stereo not given) | nt | nt | nt | -13% | nt
O=C/C(=C\Nc1ccc(Cl)cn1)c1nc2ccccc2o1 | -5% | 4 | -58% | -1% | 1%
Cn1c(NC(=O)C[n+]2cc(-c3ccc(F)cc3)n3c2CCC3)cc(=O)n(C)c1=O | -2% | 0 | 3% | -5% | -4%
c1csc(-c2ccc3ccccc3n2)c1 | 10% | 1 | 7.1µM* | ? | -2%
CCOC(=O)c1ccc(NC(=O)C23CCC(C)(C(=O)O2)C3(C)C)cc1 (stereo not given) | 3%[7.66 µM] | -1 | 10µM* | -19% | -14%
O=C(Cn1c(=O)n(-c2ccccc2)c(=O)c2sc3ccccc3c21)NC1CCCC1 | nt | nt | 1% | 25% | nt
Cn1cccc1C(=O)NCCc1ccccc1 | 26% | -3 | 2% | -12% | -27%
COc1ccccc1Cn1c(=S)[nH]c2cc(C(=O)N3CCN(c4ccccc4OC)CC3)ccc2c1=O | 9% | 1 | -6% | -6% | nt
COc1ccc2cc(C#N)c(=O)oc2c1 | nt | nt | nt | 72% | nt
O=C(NCCc1cccs1)c1ccc(Cn2c(SCc3ccccc3)nc3cccnc32)cc1 | nt | nt | nt | 119% | nt
CCCc1c(C)c2ccc(OCC(C)=O)cc2oc1=O | 7% | -1 | 5.6µM* | -11% | 22%
COc1ccc(-c2noc(CN(C)CCC3CCCCO3)n2)cc1 (stereo not given) | -19% | -3 | 8% | -8% | 6%
Cc1ccc(/C=C/C(=O)NCc2cccs2)c(C)c1 | 2% | -2 | 10µM* | -5% | 1%
Cc1ccc(/C=C2/NC(=O)N(Cc3ccc(Br)cc3)C2=O)o1 | 7% | 0 | -23% | -14% | 1.6µM*
O=C(c1ccc(NS(=O)(=O)c2ccccc2)cc1)N1CCN(Cc2ccc3c(c2)OCO3)CC1 | -28% | 14 | -33% | -19% | 13µM*
Cn1c(SCC#N)nnc1-c1ccc2c(c1)OCO2 | -15% | 0 | 0% | 4% | ?

Screening results deposited in PubChem BioAssay by National Center for Advancing Translational Sciences (NCATS).
